Assay results as given in PubChem BioAssay (EPA / NIEHS).
The source holds several records for some structures; these can differ, active in one and inactive in another. Activity calls are given as the source filed them. Rule for the calls: active = hit-call score of the fitted dose curve at least 0.9, where 1 is the maximum; inactive = score below 0.9.

These molecules were tested on Vascular cell adhesion molecule 1 (VCAM1), VCAM1 (gene 7412) (assay: BSK_hDFCGF_VCAM1: BioMAP Diversity Plus: hDFCGF Assay for Vascular cell adhesion molecule 1 (VCAM1) Biomarker Activity (AID 2283065)). Conditions: primary human foreskin fibroblasts; actives raise or lower the signal.
Description: BSK_hDFCGF is a cell-based, multiplexed-readout assay that uses foreskin fibroblast, a human skin primary cell, with measurements taken at 24 hours after chemical dosing in a 96-well plate.BSK_hDFCGF_VCAM1 is an assay component measured in the BSK_hDFCGF assay. It measures VCAM-1 antibody related to regulation of gene expression using ELISA technology.Data from the assay component BSK_hDFCGF_VCAM1 was analyzed into 1 assay endpoint. This assay endpoint, BSK_hDFCGF_VCAM1, was analyzed with bidirectional fitting relative to DMSO as the negative control and baseline of activity. Using a type of binding reporter, gain or loss-of-signal activity can be used to understand changes in the signaling as they relate to the gene VCAM1. Furthermore, this assay endpoint can be referred to as a primary readout, because this assay has produced multiple assay endpoints where this one serves a signaling function. To generalize the intended target to other relatable targets, this assay endpoint is annotated to the cell adhesion molecules intended target family, where the subfamily is Immunoglobulin CAM.
The levels of cell surface (or secreted, indicated by the prefix "s") biomarker endpoints were measured by ELISA. Overt cytotoxicity to cells in confluent adherent cultures (all systems other than the BT system) was assessed by measuring total protein levels using sulforhodamine B (SRB) staining in parallel cultures at the time of biomarker measurements, indicated as SRB endpoints. For proliferation assays for adherent cell types, individual cell types are cultured at sub-confluence and relative cell numbers quantified by SRB staining at time points optimized for each system (48 h: 3C and CASM3C systems; 72 h: BT and HDF3CGF systems; 96 h: SAg system). SRB was performed by staining cells with 0.1% SRB after fixation with 10% TCA and reading wells at 560 nm.Viability and proliferation of PBMC (T cells) was quantified by Alamar Blue reduction for the SAg and BT systems. For PBMC viability (referred to as PBMC Cytotoxicity within the assay endpoint names), cells were plated (75,000/well in a 96-well plate) and then chemical samples added for 1 h before addition of activators, SEB and TSST-1 (20 ng/mL final concentration each). Cells were incubated for 90 h. Then, Alamar Blue (20 uL/well) (Invitrogen, Cat DAL1100) was added for 6 h, and the plates were read with a fluorescence microplate reader at 546/580 nm (excitation/emission). For PBMC proliferation, cells were plated and activated as above but incubated for only 16 h prior to addition of Alamar Blue. Plates were read after 6 h.
`[Cl][Sn]([c]1ccccc1)([c]1ccccc1)[c]1ccccc1` was tested, and the AC50 was 0.0996 µM (active). `CC(C)=CC1C(C(=O)OCc2cccc(Oc3ccccc3)c2)C1(C)C` (stereo not given) was tested, and the AC50 was 12.4 µM (active). `CCCCOC(=O)COC(=O)c1ccccc1C(=O)OCCCC` was tested, and the AC50 was 26.6 µM (active) and the outcome was “inactive”. In the case of `O=C(N[C@H]1CN2CCC1CC2)c1ccc2c(c1)OCCO2`, the outcome was “inactive”. For `Cc1ccc2nc3sc(=O)sc3nc2c1`, the AC50 was 5 µM (active). With `CCC(C)(C#N)N=NC(C)(C#N)CC` (stereo not given) the outcome was “inactive”. For `O=C(Cc1ccccc1)OCCc1ccccc1`, the outcome was “inactive”. With `Oc1cccc(-c2ccccc2)c1` the AC50 was 31.6 µM (active). With `O=C(O)C1(c2ccc3c(c2)OC[C@H](Cc2ccc(-c4ccccc4)cc2)[C@H]3O)CCCC1` the AC50 was 5.32 µM (active). For `Cc1ccccc1OP(=O)(Oc1ccccc1C)Oc1ccccc1C`, the AC50 was 6.18 µM (active). For `O=S(=O)(C(Cl)(Cl)Cl)C(Cl)(Cl)Cl`, the AC50 was 2.02 µM (active). In the case of `Oc1ccc(Cc2ccc(O)cc2)cc1`, the outcome was “inactive”. In the case of `OC(Cc1ccccc1Cl)(Cn1cncn1)C1(Cl)CC1` (stereo not given), the outcome was “inactive”. For `OCCCCO`, the outcome was “inactive”. In the case of `CN(C)C(=S)S`, the AC50 was 11.2 µM (active). With `N#CCCC(Br)(C#N)CBr` (stereo not given) the AC50 was 3.74 µM (active). For `CC(C=O)Cc1ccc2c(c1)OCO2` (stereo not given), the outcome was “inactive”. With `Oc1cc(Cl)c(Cl)cc1Cl` the AC50 was 7.54 µM (active). In the case of `Cc1cc(Cl)ccc1OC(C)C(=O)O` (stereo not given), the outcome was “inactive”. For `CC(C)(C)c1cc([N+](=O)[O-])cc(C(C)(C)C)c1O`, the outcome was “inactive”. For `NC(=O)CCl`, the outcome was “inactive”. In the case of `O=C1C=CC(=O)c2ccccc21`, the AC50 was 1.2 µM (active). With `CC(C)O.CC(C)O.OCCN(CCO)CCO.OCCN(CCO)CCO.[Ti]` the outcome was “inactive”. For `Cc1ccc(OP(=O)(Oc2ccc(C)cc2C)Oc2ccc(C)cc2C)c(C)c1`, the outcome was “inactive”. `O=C(CCl)NCO` was tested, and the outcome was “inactive”. With `O=[N+]([O-])c1ccc(Nc2ccccc2)cc1` the outcome was “inactive”. `Nc1c(Oc2ccccc2)cc(O)c2c1C(=O)c1ccccc1C2=O` was tested, and the AC50 was 15.8 µM (active). `O=S(=O)(c1ccc(Cl)cc1)c1cc(Cl)c(Cl)cc1Cl` was tested, and the outcome was “inactive”. With `C#CCOC(=O)/C=C(C)/C=C/CC(C)CCCC(C)C` (stereo not given) the AC50 was 5.7 µM (active). With `Clc1cccc(Cl)c1` the outcome was “inactive”. With `Cc1cccc(OP(=O)(Oc2cccc(C)c2)Oc2cccc(C)c2)c1` the outcome was “inactive”. In the case of `CCCCCCCCCCCCN(C)C`, the outcome was “inactive”. `N#Cc1cccnc1` was tested, and the outcome was “inactive”. For `O=C(O)COc1cc(Cl)c(Cl)cc1Cl`, the outcome was “inactive”. With `Oc1c(Br)cc(Br)cc1Br` the outcome was “inactive”. With `CCOC(=O)CCN(SN(C)C(=O)Oc1cccc2c1OC(C)(C)C2)C(C)C` the AC50 was 29.7 µM (active). `Cc1cc(C)cc(C)c1` was tested, and the outcome was “inactive”. For `CCOC(=O)CC(=O)CCl`, the AC50 was 20 µM (active). With `OCCN(CCO)CCO` the outcome was “inactive”.
